FBPA Giardia inh: inhibitors of Giardia lamblia fructose-1,6-bisphosphate aldolase; A8B2U2; Potency, µM (top dose mostly 59.6 µM), inactives show at the top dose activity, negative = inhibition, most hits filed as inhibitors; AID 2451; purified Giardia FBPA; 290,000 compounds, 0.71% hits; further: potency means the concentration at half of the fitted maximal effect; nearly all actives have a fitted effect of over 55% in size
Target sequence (A8B2U2 whole entry, looked up): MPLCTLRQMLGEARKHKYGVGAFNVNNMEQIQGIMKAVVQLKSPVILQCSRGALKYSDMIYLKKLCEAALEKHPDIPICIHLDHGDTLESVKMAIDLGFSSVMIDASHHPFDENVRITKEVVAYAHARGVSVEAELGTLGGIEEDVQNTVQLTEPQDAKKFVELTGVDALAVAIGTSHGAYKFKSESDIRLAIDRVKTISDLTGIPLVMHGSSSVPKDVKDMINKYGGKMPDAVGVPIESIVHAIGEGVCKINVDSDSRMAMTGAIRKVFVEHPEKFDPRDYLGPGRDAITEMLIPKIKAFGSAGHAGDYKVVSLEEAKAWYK
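40 nM FBPA preincubated 10 min at RT with compound (up to 57.5 uM final), then substrate plus GAPDH/TPI/NAD/arsenate coupling and diaphorase/resazurin added. Fluorescence read after 20 min at RT, 525/598 nm.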
FMDV antiviral: blocks foot and mouth disease virus; FMDV antiviral cell-based qHTS; AID 1159524; Potency, µM (highest dose often 57.9 µM), without a hit: at the highest dose activity change, negative = inhibition, usual class: inhibitors; 410,000 compounds, 1.2% hits; calls by dose curve; tested in HEK293T cells; further: read-out not given here; potency means the concentration at half of the fitted maximal effect; nearly all actives have a fitted effect of over 45% in size
RE007 growth inh: less growth of the S. pombe RE007 Vpr strain. Potency, µM (series often up to 92.2 µM), for inactives: top-dose activity change, negative = less growth, usual class: inhibitors. S. pombe RE007 Vpr strain, BacTiter-Glo ATP luminescence, 24 h. 360,000 compounds, 0.21% hits; active means well fitted falling curve with a large enough effect; inconclusive means small, poorly fitted or top-dose-only effect; inactive means no such curve, though single readings can be large or run the other way; further: potency means the concentration at half of the fitted maximal effect; nearly all actives have a fitted effect of over 50% in size
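Fission yeast strain RE007, carrying one chromosomally integrated HIV-1 vpr copy, was seeded at OD 0.01 in PMG+AL medium with 23 nL pinned compound. After 24 h at 30 °C and 99% humidity, viability was read by BacTiter-Glo luminescence.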
TbPYK inhibitor: T. brucei pyruvate kinase inhibition; Q57TT1; TbPYK enzyme, Kinase-Glo Plus ATP luminescence, 45 min; Potency, µM (top dose mostly 76.8 µM), without a hit: at the highest dose activity, negative = inhibition, actives largely listed as inhibitors; 410,000 compounds, 0.12% hits; AID 624173; further: potency means the concentration at half of the fitted maximal effect; nearly all actives have a fitted effect of over 50% in size
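TbPYK + substrate in 50 mM TEA pH 7.2, 100 mM KCl, 10 mM MgCl2, 0.05% BSA, 0.01% Tween-20; cpd pinned; ADP 130 uM final; 45 min RT; Kinase-Glo Plus 10 min; luminescence endpoint.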
Sm TGR inh: S. mansoni TGR enzyme inhibition; 360,000 compounds, 3% hits; Q962Y6; purified TGR, DTNB reduction, TNB absorbance 405 nm; Potency, µM (top dose mostly 114 µM), for inactives: top-dose activity change, negative = inhibition, usual class: inhibitors; further: potency means the concentration at half of the fitted maximal effect; nearly all actives have a fitted effect of over 60% in size
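TGR 20 nM + NADPH 100 uM (dispensed conc.), cpd preinc 15 min RT; start with NADPH (500 uM addition) then DTNB (15 mM addition). Kinetic TNB absorbance, 405 nm filter. Four-parameter Hill fit across titration.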
HCMV antiviral: inhibitors of human cytomegalovirus | HFF cells, HCMV-luciferase reporter, 72 h; stronger effect = lower value | activity change, negative = inhibition, % at 57.5 µM | 410,000 compounds, 4.5% hits; in the data active means activity change below about -60%; inconclusive means no clear call, values can overlap the other calls; inactive means above about -39%
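Steps: HFFs plated, 16 h 37C; compounds added; HCMV-luciferase added to MOI 1 PFU/cell; 72 h 37C; OneGlo reagent, 5 min room temperature; luminescence read, normalized to controls.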
Numbers without * were called inactive; ? = inconclusive; . = no result given; [ ] = dose if it differs, or a comment. Only some compounds are listed: those with a hit (about 7.7% of all), similar ones and a draw of the others. Unless noted, the call rests on the fitted dose curve; in most records, active means well fitted curve in the direction sought with a large enough effect; inconclusive means small, poorly fitted or top-dose-only effect, or another doubt; inactive means no such curve, though single readings can be large; an effect the other way counts as inactive or inconclusive. On the % scale 0 is the no-effect control and ±100 the full control effect.

SMILES	FBPA Giardia inh	FMDV antiviral	RE007 growth inh	TbPYK inhibitor	Sm TGR inh	HCMV antiviral
O=C(Cn1ncc2c3ccccc3n(Cc3ccccc3F)c2c1=O)NCCc1ccc(Cl)cc1	.	15%	.	4%	11%	23
COC(=O)C1=COC(C)C2CN3CCc4c([nH]c5ccccc45)C3CC12 (stereo unspecified)	-18%	-13%	-14%	-16%	79µM*	.
C/C(=N\Nc1ccccc1C)c1cccnc1	-6%	44%	-5%	2%	35µM*	?
N#CCCn1cc(C=C(C#N)C#N)c(-c2ccc(-c3ccccc3)cc2)n1	-11%	-4%	.	-10%	5µM*	19
COC(=O)/C=c1\sc2ncnn2c1=O	?	-27%	-18%	?	1.4µM*	3
Cc1cccc(NC(=O)CSc2nc(=O)n(Cc3cccnc3)c3c2CCC3)c1C	.	0%	.	-5%	9%	-3
O=c1c(S(=O)(=O)c2cccc(Cl)c2)cn(Cc2ccccc2)c2cc(N3CCCCC3)c(F)cc12	.	10%	.	-3%	-2%	-65*
CCC(=O)Nc1ccccc1	8%	-5%	13%	2%	-22%	1
O=c1c(S(=O)(=O)c2ccccc2)cn(Cc2ccccc2)c2cc(N3CCOCC3)c(F)cc12	.	-8%	.	-5%	2%	-27
COc1ccccc1CNc1nc(Nc2ccc(C)cc2C)c2sccc2n1	.	?	-14%	-4%	.	-76*
O=C(CN1C(=O)CC(c2ccc(F)cc2)=Nc2ccccc21)NCc1ccccc1Cl	.	5%	.	-2%	-10%	-64*
Cc1ccc2cc(C(c3nnnn3Cc3ccccc3)N3CCc4ccccc43)c(=O)[nH]c2c1 (stereo unspecified)	-16%	23%	0%	-14%	4%	-7
Cc1ccc(C2C(C(=O)c3cc4ccccc4o3)=C(O)C(=O)N2CCN2CCOCC2)cc1 (stereo unspecified)	.	-6%	11%	-1%	32µM*	-12
CC(=O)c1cccc(-c2ccnc3c2CC(C(=O)Nc2ccc(C(C)C)cc2)O3)c1 (stereo unspecified)	.	-14%	-24%[18.4 µM]	-3%	.	-82*
FC(F)(F)c1ccc(CN2C[C@@H]3C(c4ccc(Cl)nc4)C4(c5ccccc5)CC3(C4)[C@H]2c2ccccc2)cc1 (stereo partly specified)	0%	-10%	-21%	4%	?	-65*
COc1ccc(NC(=O)C2C3C=CC(O3)C2C(=O)O)cc1 (stereo unspecified)	-5%	5%	-5%	1%	45µM*	19
COc1cccc(Nc2ncc3nc(C)c(=O)n(CCc4ccccc4)c3n2)c1	6%	-20%	.	.	.	.
CCOc1ccc(C(C(=O)NCC2CCCO2)N(Cc2cccs2)C(=O)c2snc(C(N)=O)c2N)cc1 (stereo unspecified)	9%	-17%	1%	-1%	4%	-68*
COc1ccc(CNC(=O)COC(=O)c2n[nH]c3ccccc23)cc1OC	-9%	11µM*	-12%	-4%	-25%	35
CCn1c(-c2ccc(C)cc2)nn(CC(=O)NCCc2ccccc2)c1=S	1%	11%	2%	8%	0%	-103*
O=C(CCS(=O)(=O)c1ccccc1)Nc1nc2c(s1)COc1ccccc1-2	-6%	?	-6%	-13%	32µM*	-24
O=C(COc1ccc(S(=O)(=O)N2CCOCC2)cc1)N1CCOCC1	.	0%	4%	-6%	0%	-31
COc1ccc(N2CCN(C(=O)CSc3nc(-c4ccccc4)no3)CC2)cc1	.	-8%	.	-3%	6%	28
CN1CCN(c2ccc(Nc3ccnc4cc(Cl)ccc34)cc2)CC1	-5%	-15%	-1%	-9%	3%	-83*
Cc1ccc(C)c(NC(=O)CN2CCCN(Cc3cccc(Cl)c3)S2(=O)=O)c1	.	-9%	.	0%[15.4 µM]	1%	0
SMILES	FBPA Giardia inh	FMDV antiviral	RE007 growth inh	TbPYK inhibitor	Sm TGR inh	HCMV antiviral
CC(=O)c1cccc(NC(=O)CSc2nnc(C(C)N(C)C)n2-c2ccc(F)cc2)c1 (stereo unspecified)	-5%	8%	0%	-7%	18%	3
COc1ccc2c3n([n+]([O-])c2c1)C(C)CN=C3c1ccc(Cl)cc1 (stereo unspecified)	.	.	.	.	.	50
CSc1oc(-c2ccc(F)cc2)nc1S(=O)(=O)c1ccc(F)cc1	-3%	-24%	12%	2%	-2%	?
COC(=O)[C@]1(C#N)CC(=O)N([C@H](c2ccccc2)[C@@H](O)c2ccccc2)[C@@H]1c1ccccc1	.	.	.	.	.	-18
COc1ccc(C(=O)NCC(c2ccco2)S(=O)(=O)c2cccs2)cc1 (stereo unspecified)	.	12%	.	-1%	8.9µM*	12
COc1cccc(CN2CCC(c3nnc(SCC4CCCO4)n3C)CC2)c1O (stereo unspecified)	.	-5%	.	.	.	.
C/C(=N\Nc1nc(N2CCCCCC2)nc(N2CCCCCC2)n1)c1ccccc1	1%	-22%	?	4%	-1%	-66*
COc1ccc(NC(=S)NCCCCCC(=O)C[N+](=O)[O-])cc1	-10%	5%	-22%	-26%	20µM*	-20
C[C@@H]1CN([C@@H](C)CO)C(=O)CCCn2cc(nn2)CO[C@H]1CN(C)C(=O)Nc1ccc(C(F)(F)F)cc1	.	.	.	.	.	9
C/C(=N\NC(=S)NCc1ccccc1)c1ccc(C)o1	3%	26%	1%	-9%	-12%	-107*
Cn1c(=O)c2c(ncn2CC(=O)Nc2nc(-c3ccccc3Cl)cs2)n(C)c1=O	0%	13µM*	2%	-14%	5%	-60*
CCCN(CCC)C(=O)Cn1c(=O)n(-c2ccc(OC)cc2OC)c(=O)c2c3c(sc21)CCC3	.	-12%	.	8%	0%	0
COc1ccc(S(=O)(=O)N2CCC(C(=O)N[C@H](C(=O)N3CCCC3)C(C)C)CC2)cc1	.	-5%	-5%	-12%	-3%	2
O=C1NC(=O)C(=Cc2ccc(-c3ccc(S(=O)(=O)N4CCOCC4)cc3)o2)C(=O)N1	-5%	?	-11%	?	?	19
Cc1ccc(CN2CC=CS2(=O)=O)cc1	.	.	.	.	.	-22
CC1(C)Cc2c(sc3c2c2ncnn2c2nnc(SCC(=O)NCc4ccco4)n32)CO1	3%	0%	10%	2%	-2%[11.4 µM]	-1
O=C(Cc1ccccc1)Nc1ccc2c(c1)OC1(CCCC1)O2	.	51%	25%	-1%	-8%	15
CCOC(=O)c1cc(S(=O)(=O)Nc2cc(C)c(Cl)cc2OC)[nH]n1	.	10%	.	7%	-3%	11
N#CCCn1cc(/C=C2\NC(=S)N(c3ccccc3)C2=O)c(-c2ccc(F)cc2)n1	-9%	-26%	3%	-11%	.	-63*
Cc1ccc(/C=N/Nc2cccc(C(=O)O)c2)s1	12%	3.5µM*	-22%	-16%	-10%	119

Source: PubChem (National Center for Advancing Translational Sciences (NCATS))
